“And” between values parts separate entries of the source, which are not always exact repeats. Identical values can stand only once. In all, about 5,500 compounds went through this assay and about 2,000 (36%) were called active. Another 18% or so got no clear call; they are omitted. Cut-off read from the data, not from the text of the source: active = normalized growth mostly below about 0.91 (no sharp cut-off); inconclusive = no clear call, values can overlap the other calls; inactive = mostly above about 0.92. This is one part of the list.
Assay: chemical genetic growth profiling, strain panel (AID 1159580);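 note: tested at 20 µM; growth read once vehicle control cultures reached saturation at 30 °C; 1 = growth at the plate median or of vehicle wells; lower values mean less growth of the strain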
Conditions: S. cerevisiae deletion strains, growth OD

Measured: normalized growth

NCCSSCCN
inactive: locus YAL013W, strain DEP1, active compounds read low 1.01 | locus YAL021C, strain ccr4, active compounds read low 0.998 | locus YAL026C, strain drs2, active compounds read low 0.999 | locus YAL030W, strain snc1, active compounds read low 0.994 | locus YAL040C, strain CLN3, active compounds read low 1.02 | locus YBL061C, strain skt5, active compounds read low 0.997 | locus YBR009C, strain hhf1, active compounds read low 0.992 | locus YBR021W, strain FUR4, active compounds read low 1.01 | locus YBR023C, strain chs3, active compounds read low 0.991 | locus YBR171W, strain sec66, active compounds read low 0.988 | locus YBR229C, strain ROT2, active compounds read low 1 | locus YBR231C, strain swc5, active compounds read low 0.994 | locus YBR279W, strain paf1, active compounds read low 0.996 | locus YCL011C, strain gbp2, active compounds read low 1 | locus YCL016C, strain dcc1, active compounds read low 1 | locus YCL029C, strain bik1, active compounds read low 1.03 | locus YCL061C, strain MRC1 (second series), active compounds read low 1 | locus YCL069W, strain vba3, active compounds read low 0.997 | locus YCR088W, strain abp1, active compounds read low 0.991 | locus YDL005C, strain med2, active compounds read low 0.988 | locus YDL035C, strain GPR1, active compounds read low 1.01 | locus YDL040C, strain nat1, active compounds read low 0.996 | locus YDL074C, strain BRE1, active compounds read low 1.03 | locus YDL101C, strain DUN1, active compounds read low 1.03 | locus YDL134C, strain PPH21, active compounds read low 1.01 | locus YDL185W, strain tfp1, active compounds read low 1 | locus YDL192W, strain arf1, active compounds read low 1 | locus YDR001C, strain nth1, active compounds read low 0.992 | locus YDR069C, strain doa4, active compounds read low 0.983 | locus YDR101C, strain arx1, active compounds read low 1.01 | locus YDR137W, strain rgp1, active compounds read low 1.03 | locus YDR150W, strain NUM1, active compounds read low 1.01 | locus YDR159W, strain sac3, active compounds read low 1.01 | locus YDR162C, strain NBP2, active compounds read low 1.01 | locus YDR195W, strain ref2 0.975 | locus YDR297W, strain sur2, active compounds read low 1 | locus YDR318W, strain mcm21, active compounds read low 1.01 | locus YDR334W, strain swr1, active compounds read low 0.996 | locus YDR335W, strain msn5, active compounds read low 0.991 | locus YDR388W, active compounds read low 1.01 | locus YDR392W, strain spt3, active compounds read low 1.01 | locus YDR502C, strain sam2, active compounds read low 0.996 | locus YEL003W, strain gim4, active compounds read low 0.994 | locus YEL037C, strain rad23, active compounds read low 1 | locus YEL061C, strain CIN8 (second series), active compounds read low 0.989 | locus YEL061C, strain CIN8, active compounds read low 1 | locus YER002W, strain NOP16, active compounds read low 1.02 | locus YER015W, strain faa2, active compounds read low 1 | locus YER016W, strain bim1, active compounds read low 0.992 | locus YER110C, active compounds read low 1.01 | locus YER111C, strain swi4, active compounds read low 0.989 | locus YER155C, strain BEM2 (second series), active compounds read low 0.952 | locus YER155C, strain BEM2, active compounds read low 1.01 | locus YER167W, strain BCK2, active compounds read low 0.997 | locus YFR010W, strain ubp6, active compounds read low 0.994 | locus YGL078C, strain dbp3, active compounds read low 1 | locus YGL086W, strain mad1, active compounds read low 0.985 | locus YGL167C, strain pmr1, active compounds read low 0.993 | locus YGL173C, strain kem1, active compounds read low 0.99 | locus YGL227W, strain vid30, active compounds read low 0.99 | locus YGL240W, strain doc1, active compounds read low 0.978 | locus YGL248W, strain PDE1, active compounds read low 1 | locus YGL253W, strain hxk2, active compounds read low 0.995 | locus YGR078C, strain PAC10, active compounds read low 1.02 and 1 | locus YGR135W, strain pre9, active compounds read low 0.997 | locus YGR229C, strain SMI1, active compounds read low 0.982 | locus YGR252W, strain gcn5, active compounds read low 0.918 | locus YHR013C, strain ard1, active compounds read low 0.996 | locus YHR027C, strain rpn1, active compounds read low 0.997 | locus YHR030C, strain SLT2, active compounds read low 1 and 1.05 | locus YHR079C, strain IRE1 (second series), active compounds read low 1.02 | locus YHR079C, strain IRE1, active compounds read low 1.05 | locus YHR094C, strain hxt1, active compounds read low 1.01 | locus YHR129C, strain ARP1, active compounds read low 1.02 | locus YHR142W, strain chs7, active compounds read low 1.01 | locus YHR200W, strain rpn10, active compounds read low 1.01 | locus YIL066C, strain RNR3, active compounds read low 1.02 | locus YIL073C, strain SPO22, active compounds read low 1.02 | locus YIL125W, strain kgd1, active compounds read low 0.996 | locus YIR030C, strain dcg1, active compounds read low 1.01 | locus YJL092W, strain hpr5, active compounds read low 1 | locus YJL095W, strain BCK1 (second series), active compounds read low 0.989 | locus YJL095W, strain BCK1, active compounds read low 1.04 and 1.06 | locus YJL115W, strain asf1, active compounds read low 0.988 | locus YJL129C, strain trk1, active compounds read low 0.986 | locus YJL134W, strain LCB3, active compounds read low 1 | locus YJL154C, strain vps35, active compounds read low 0.993 | locus YJL164C, strain tpk1, active compounds read low 1.01 | locus YJL166W, strain qcr8, active compounds read low 0.989 | locus YJL168C, strain set2, active compounds read low 1.01 | locus YJL187C, strain SWE1 (second series), active compounds read low 1.03 | locus YJL187C, strain SWE1, active compounds read low 0.993 | locus YJR043C, strain POL32, active compounds read low 1.03 | locus YJR066W, strain TOR1, active compounds read low 0.918 | locus YJR075W, strain HOC1, active compounds read low 1.01
